High-throughput results from PubChem.
Compounds with a hit are over-represented: about 21% of the library has one in this group of screens.
Sm TGR block – blocks Schistosoma mansoni thioredoxin glutathione reductase. Q962Y6. Potency, µM (series often up to 114 µM), usual class: inhibitors. purified TGR, DTNB reduction, TNB absorbance 405 nm. hit rate 3% among 360,000; note: nearly all actives have a fitted effect of over 60% in size
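First, TGR (20 nM dispensed) and NADPH were mixed with compound. Second, a 15 min room-temperature incubation followed. Third, further NADPH and then DTNB were added to start the reaction. Finally, TNB absorbance was monitored kinetically.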
Pf growth 48h – inhibits P. falciparum growth in the first generation, 48 h. hit rate 5.9% among 310,000. P. falciparum luciferase growth in erythrocytes, 48 h. AID 504832. Potency, µM (titrated, usually from 28.7 µM), most hits filed as inhibitors
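Here the parasites carry a stable luciferase gene and grow inside erythrocytes in Albumax-based RPMI medium with compound for one erythrocytic cycle. Activity is scored as loss of luminescent signal.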
Cycloheximide cs – counter-screen hit for Shiga toxin inhibitors, cycloheximide | cell reporter, cycloheximide protein synthesis inhibition counterscreen | max response, % | hit rate 12% among 300,000 | AID 2314; in the data active = max response mostly above about 13%, no sharp cut-off; inactive = mostly below about 14%; note: read at 38.3 µM for the half of the compounds with a filed dose
NS1 function inh – inhibitors of influenza NS1 protein function; Potency, µM (top dose mostly 46.1 µM); hit rate 0.4% among 270,000; AID 2326; calls by dose curve; note: actives are rising curves; nearly all actives have a fitted effect of over 50% in size
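OD600 was taken as the measure of yeast growth restored by compound in an NS1-expressing S. cerevisiae strain. Cells had been washed out of glucose medium and diluted 1:100 into galactose -URA medium, pH 6.0.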
Pf growth 96h – P. falciparum growth inhibition at 96 hours. hit rate 6.9% among 320,000. P. falciparum luciferase reporter growth, 96 h. Potency, µM (series often up to 28.7 µM), usual class: inhibitors
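Readout is luminescence from an integrated firefly luciferase in P. falciparum. Red cells, 2% hematocrit and 0.05% parasitemia final, were cultured with compound through two parasite generations (96 hours) at 37 C, 5% CO2.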
Shiga toxin inh – inhibitors of Shiga toxin in Vero cells; Vero cells, Shiga toxin protein synthesis inhibition reporter; hit rate 9.2% among 290,000; inhibition, % at 38.7 µM; in the data active = inhibition mostly above about 28%, no sharp cut-off; inactive = mostly below about 43%
A number is an active result; [ ] = another dose, or the depositor's remark. Unless noted, calls come from the whole dose curve; as a rule, active = well fitted curve in the direction sought with a large enough effect; inconclusive = small, poorly fitted or top-dose-only effect, or another doubt; inactive = no such curve, though single readings can be large; an effect the other way counts as inactive or inconclusive.

How did COc1cc2ccccc2cc1C(=O)Nc1ccc2oc(-c3ccc(F)cc3Cl)nc2c1 do in these assays?
Sm TGR block: inactive

Results for CC1(C)Cc2c(sc(NC(=O)c3ccco3)c2C#N)CO1 ?
Sm TGR block: inactive; Pf growth 48h: inactive; Cycloheximide cs: 28; NS1 function inh: inactive; Shiga toxin inh: inactive

Results for COc1ccc(-c2c[n+]3c(n2-c2ccc(C)cc2)CCCCC3)cc1 ?
Sm TGR block: inactive; Pf growth 48h: 0.928µM; Cycloheximide cs: inactive; NS1 function inh: inactive; Pf growth 96h: 0.294µM; Shiga toxin inh: inactive

What do the screens show for `CCOc1ccccc1/C=C/C(=O)c1ccc(Cl)cc1`?
Sm TGR block: inactive; Pf growth 48h: inactive; Cycloheximide cs: 14.5; NS1 function inh: inactive; Pf growth 96h: inactive; Shiga toxin inh: inactive

How did CC(C)C[C@H]1CN=C(N(C)C)N1CC1CCCCCC1 do in these assays?
Sm TGR block: inactive; Pf growth 48h: 4.1µM; Pf growth 96h: inconclusive

What do the screens show for `Cc1c(C(=O)N2CCN(C)CC2)oc2c1C(=O)CC(C)(C)C2`?
Sm TGR block: inactive; Pf growth 48h: inactive; Cycloheximide cs: inactive; NS1 function inh: inactive; Pf growth 96h: inconclusive; Shiga toxin inh: inactive

Results for CCN1CCN(c2cc(C)c3cc(NC(=O)/C=C/c4ccc(C)cc4)ccc3n2)CC1 ?
Sm TGR block: inactive

What do the screens show for `CSc1ccc(CCNC(=O)c2cc3cc4cc(C)ccc4nc3s2)cc1`?
Sm TGR block: inactive

Results for COc1ccc(Nc2cc(C)c3cc([N+](=O)[O-])ccc3n2)cc1 ?
Sm TGR block: inactive; Pf growth 48h: inactive[0.00184 µM]; Cycloheximide cs: 11; NS1 function inh: inactive; Pf growth 96h: inactive; Shiga toxin inh: inactive

How did N#Cc1ccsc1NC(=O)c1cccc([N+](=O)[O-])c1 do in these assays?
Sm TGR block: inactive; Pf growth 48h: inactive; Cycloheximide cs: 23.0; Pf growth 96h: inactive; Shiga toxin inh: 52.4

Results for Cc1noc(C)c1C(=O)Nc1ccc(C#N)cc1 ?
Sm TGR block: inactive; Pf growth 48h: inactive; Cycloheximide cs: inactive; NS1 function inh: inactive; Pf growth 96h: inactive; Shiga toxin inh: inactive

Results for CC1CCc2nc3ncn(Cc4cccc(F)c4)c(=O)c3cc2C1 (centres undefined) ?
Sm TGR block: inactive

What do the screens show for `COc1ccc(Cl)cc1NC(=O)Cn1cc(S(=O)(=O)Cc2cccc(Cl)c2)c2ccccc21`?
Sm TGR block: inactive

What do the screens show for `O=C1CC(=O)N(CCNc2ncc(C(F)(F)F)cc2Cl)C(=O)N1`?
Sm TGR block: inactive; Pf growth 48h: inactive; Cycloheximide cs: inactive; NS1 function inh: inconclusive; Pf growth 96h: inactive; Shiga toxin inh: inactive

What do the screens show for `O=C(/C=C/c1ccccc1Cl)Nn1cnc2ccccc2c1=O`?
Sm TGR block: inactive; Pf growth 48h: inactive; Cycloheximide cs: inactive; NS1 function inh: inactive; Pf growth 96h: inactive; Shiga toxin inh: inactive

What do the screens show for `CCOc1ccc(-c2[nH]ncc2-c2ccc(Cl)cc2)c(O)c1`?
Sm TGR block: inactive; Pf growth 48h: 8.3µM; Cycloheximide cs: inactive; NS1 function inh: inactive; Pf growth 96h: 3.3µM; Shiga toxin inh: inactive

How did CCN(CC)CCCNC(=O)C1CCN(S(C)(=O)=O)CC1 do in these assays?
Sm TGR block: inactive

How did CCCOC(=O)c1c(-c2ccccc2)nc(CC)c(C(=O)SCC)c1CCC do in these assays?
Sm TGR block: inactive; Pf growth 48h: inconclusive; NS1 function inh: inactive; Pf growth 96h: inactive

What do the screens show for `CCN(Cc1nc2cc(Cl)ccc2c(=O)[nH]1)C(=O)c1cc(C2CC2)nn1-c1ccccc1`?
Sm TGR block: inactive; Pf growth 48h: inconclusive; Pf growth 96h: inconclusive

How did O=C(Cc1cccc(NC(=O)C2CCN(C(=O)CCc3ccccc3)CC2)c1)Nc1cccc(C(=O)N2CCCC2)c1 do in these assays?
Sm TGR block: inactive; Pf growth 48h: 12µM; Pf growth 96h: inconclusive

Results for CC(=O)c1ccc(N2CCN(S(=O)(=O)c3cc4c(cc3C)NC(=O)CO4)CC2)cc1 ?
Sm TGR block: inactive; Pf growth 48h: inconclusive; Cycloheximide cs: inactive; NS1 function inh: inactive; Pf growth 96h: inactive; Shiga toxin inh: inactive

Results for COc1ccc(OCC(=O)Nc2cccc(C(C)=O)c2)cc1 ?
Sm TGR block: inactive[11.4 µM]; Cycloheximide cs: inactive; NS1 function inh: inactive; Pf growth 96h: inactive; Shiga toxin inh: inactive

Results for COc1ccc(S(=O)(=O)N(CC(=O)Nc2cc(C)cc(C)c2)c2ccc(Cl)cc2)cc1 ?
Sm TGR block: inactive

How did Cc1cccc(N/C=C/C(=O)c2ccc(Cl)cc2)c1 do in these assays?
Sm TGR block: inactive; Pf growth 48h: inactive; Cycloheximide cs: 34.5; NS1 function inh: inactive; Pf growth 96h: inactive; Shiga toxin inh: 87.6

How did CCCCOc1ccc(CNC(=O)CN2CCSc3ccccc32)cc1 do in these assays?
Sm TGR block: inactive

What do the screens show for `Cc1ccc(OC(=O)c2ccc3nc(C)sc3c2)cc1`?
Pf growth 48h: inactive; Cycloheximide cs: inactive; NS1 function inh: inactive; Pf growth 96h: inactive; Shiga toxin inh: inactive

What do the screens show for `Cc1ccc(NC(=O)c2ccc3c(c2)C(=O)N(c2cc(C)ccc2C)C3=O)nc1`?
Sm TGR block: inactive; Pf growth 48h: inactive; Cycloheximide cs: 29; NS1 function inh: inactive; Pf growth 96h: inactive; Shiga toxin inh: 68

How did COc1ccc(NC(=O)c2ccccc2OCc2c(C)noc2C)cc1OC do in these assays?
Sm TGR block: inactive; Pf growth 48h: inactive; Cycloheximide cs: inactive; NS1 function inh: inactive; Pf growth 96h: inactive; Shiga toxin inh: inactive

What do the screens show for `CCn1c(SCc2nc3scc(-c4ccccc4)c3c(=O)[nH]2)nnc1-c1ccc(Cl)cc1`?
Sm TGR block: inactive; Pf growth 48h: inactive; Cycloheximide cs: inactive; NS1 function inh: inactive; Pf growth 96h: inactive; Shiga toxin inh: inactive

How did CCN(C(=O)COC(=O)c1[nH]c(C)c(C(C)=O)c1C)C1CCS(=O)(=O)C1 (centres undefined) do in these assays?
Sm TGR block: inactive; Pf growth 48h: inconclusive; Cycloheximide cs: inactive; NS1 function inh: inactive; Pf growth 96h: inactive; Shiga toxin inh: inactive

Results for CCCCc1nn2c(=O)cc(COC(=O)c3ccc4c(c3)OCO4)nc2s1 ?
Sm TGR block: inactive

How did O=C(Nc1ccc(N2CCCCC2)c(Cl)c1)c1cccnc1 do in these assays?
Sm TGR block: inactive; Pf growth 48h: inactive; Cycloheximide cs: inactive; NS1 function inh: inactive; Pf growth 96h: inactive; Shiga toxin inh: 96.0

How did COc1ccc(C2N(C(C)=O)CCCN2S(=O)(=O)c2ccc(C)cc2)cc1 (centres undefined) do in these assays?
Sm TGR block: inactive; Pf growth 48h: inconclusive; Cycloheximide cs: inactive; NS1 function inh: inactive; Pf growth 96h: inactive; Shiga toxin inh: inactive

Results for Cn1nc(C(F)(F)F)c(/C=N/OC(=O)c2ccccc2)c1SCc1ccc(Cl)cc1 ?
Sm TGR block: inactive; Pf growth 48h: inactive; Cycloheximide cs: inactive; NS1 function inh: inactive; Pf growth 96h: inconclusive; Shiga toxin inh: inactive

What do the screens show for `O=C(COC(=O)[C@H](Cc1ccccc1)NS(=O)(=O)c1ccccc1F)NC1CCCCC1`?
Sm TGR block: inactive; Cycloheximide cs: inactive; NS1 function inh: inactive; Pf growth 96h: inactive; Shiga toxin inh: inactive
